Hit rate of the full screen: of about 25,000 compounds, about 970 (3.9%) were called active. Roughly 8% stayed inconclusive and do not appear here. How the calls were made is not given here. What follows is part of a selection rich in actives, with near analogues and random picks from the rest.
Columns and labels:
Experiment in all cases: Primary Screen for Target Class Profiling of Small Molecule Inhibitors of Methyltransferases
[1] = target: Catechol O-methyltransferase (Homo sapiens) (UniProt P21964); settings: purified enzyme, MTase-Glo SAH luminescence; activity change, negative = inhibition: at 40 µM, stronger effect = lower value; outcome: 40 uM
Catechol O-methyltransferase (Homo sapiens), sequence (P21964 whole entry, looked up): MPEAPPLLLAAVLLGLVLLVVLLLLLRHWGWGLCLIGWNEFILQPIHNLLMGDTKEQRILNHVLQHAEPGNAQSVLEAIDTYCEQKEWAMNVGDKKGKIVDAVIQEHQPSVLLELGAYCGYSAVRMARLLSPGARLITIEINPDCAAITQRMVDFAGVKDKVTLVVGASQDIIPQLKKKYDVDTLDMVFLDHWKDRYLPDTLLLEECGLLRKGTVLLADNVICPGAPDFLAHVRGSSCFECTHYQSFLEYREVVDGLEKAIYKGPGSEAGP
From the text: (§1) PI: Matthew D. Hall Ph.D. and Quinlin M. Hanson Ph.D.
(§2) National Center for Advancing Translational Sciences (NCATS)
(§3) National Institute of Health (NIH), Rockville, MD
(§4) Target class profiling (TCP) is a chemical biology approach amenable to investigating understudied biological targets. TCP is achieved by developing a generalizable assay platform and applying it to screen a curated set of compound libraries against representative members of a target class. Small molecule methyltransferases (SMMTase) are a subclass of methyltransferase that act on metabolites to modulate signaling pathways, metabolize xenobiotics, or balance the available methyl pool. We screened four curated libraries totaling 27,574 unique compounds against the SMMTases nicotinamide N-methyltransferase (NNMT), phenylethanolamine N-methyltransferase (PNMT), histamine N-methyltransferase (HNMT), glycine N-methyltransferase (GNMT), catechol O-methyltransferase (COMT), and guanidinoacetate N-methyltransferase (GAMT). The data generated by this TCP can be leveraged for informed tool molecule development. For example, in the associated publication we identified a chemotype of HNMT-selective inhibitors. Additionally, we identified a putative SMMTase-selective inhibitor with potential as a tool molecule for studying broader methyltransferase biology.
(§5) High-through put screening assays were developed at the National Center for Advancing Translational Science (NCATS) for the enzymes NNMT, PNMT, HNMT, GNMT, COMT, and GAMT. Enzymatic activity was measured as a function of SAM cofactor conversion using the MTase Glo kit (Promega) for all enzymes. All assays were performed in 1536-well format with substrates and SAM concentrations at KM values. Enzyme concentration and assay timing were optimized for 10-20% SAM conversion. Initial screening of 27,574 compounds was done as single-point assays using the highest compound concentration (40 uM). […] These compounds were replated in 11-point dose response and assayed against NNMT, PNMT, HNMT, GNMT, COMT, GAMT, and a counter-assay. The IC50 and efficacy (maximal response) values were determined for each dose-response curve. These values are also accounted for in the area under the curve (AUC) values.
(§6) PROTOCOL TABLE (as described by Inglese J, Shamu CE and Guy RK. 2007)
(§7) SEQUENCE No. (e.g., 1, 2, 3, etc.); […] (e.g., Cells, Incubation, Reagent, etc.); VALUE; DESCRIPTION.
(§8) 1; Reagent; 2 uL; SMMTase Enzyme (2x) in reaction buffer, columns 1- 48.
(§9) 2; Reagent; 1 uL; SAM (4x) in reaction buffer, columns 1-48.
(§10) 3; Controls; 23 nL; DMSO in column 4; sinefungin in DMSO (0 uM - 40 uM) in 7-point 1:2 dilution series (n = 2) in column 2.
(§11) 4; Compounds; 23 nL; Columns 5-48.
(§12) 5; Reagent; 1 uL; Substrate (4x) in reaction buffer, columns 2-48.
(§13) 6; Time; 20-30 min; Incubation.
(§14) 7; Reagent; 1 uL; MTase-Glo reagent (5X), columns 1-48.
(§15) 8; Time; 30 min; Incubation.
(§16) 9; Reagent; 5 uL; MTase-Glo Detection reagent, columns 1-48.
(§17) 10; Time; 30 min; Incubation, luminescence evolution.
(§18) 11; Detection; Luminescence; ViewLux uHTS Microplate Imager (PerkinElmer).
(§19) NOTES (numbers refer to Sequence numbers above)
(§20) 1, 2, 5. White Medium Binding Greiner 1536-well plates (Cat #789175-F, Greiner Bio-One, Monroe, NC); Reaction buffer: 50 mM Tris, pH 8.0, 3 mM MgCl2, 1 mM EDTA, 50 mM NaCl, 1 mM DTT, and 0.1 mg/mL BSA. Evaporation was prevented by covering assay plates with metal lids containing holes to allow gas diffusion.
(§21) 1. Six SMMTase were profiled: HNMT, GNMT, PNMT, COMT, NNMT, GAMT
(§22) 5. The corresponding substrate was used for each enzyme: HNMT - 5.3 uM Histamine; GNMT - >500 uM Glycine; PNMT - 16.2 uM Norephinephrine; COMT - 13.7 uM Norephinephrine; NNMT - 3.8 uM Nicotinamide; GAMT - 2.5 uM Guanidinoacetate.6, 8, 10. Room temperature
(§23) 6. Final reaction conditions: 10 nM COMT, 5 uM SAM, 15 uM norepinephrine, 50 mM Tris, pH 8.0, 3 mM MgCl2, 1 mM EDTA, 50 mM NaCl, 1 mM DTT, and 0.1 mg/mL BSA; refer to tables 2 and S1 for specific timing.
8. […]

[2] = target: Glycine N-methyltransferase (Homo sapiens) (UniProt Q14749); settings: purified enzyme, MTase-Glo SAH luminescence; measured here: GNMT inhibition; at 40 µM; stronger effect = lower value
Glycine N-methyltransferase (Homo sapiens), sequence (Q14749 whole entry, looked up): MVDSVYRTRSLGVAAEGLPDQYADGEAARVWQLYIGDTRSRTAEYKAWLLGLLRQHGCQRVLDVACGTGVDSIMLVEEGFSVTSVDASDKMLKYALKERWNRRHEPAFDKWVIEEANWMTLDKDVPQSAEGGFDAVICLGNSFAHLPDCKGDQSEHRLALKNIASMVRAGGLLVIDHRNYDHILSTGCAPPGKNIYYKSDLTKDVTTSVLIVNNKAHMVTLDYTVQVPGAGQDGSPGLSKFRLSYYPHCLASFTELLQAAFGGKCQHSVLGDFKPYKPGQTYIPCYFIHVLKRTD
From the text: as §1, §2, §3, §4, §5, §6, §7, §8, §9, §10, §11, §12, §13, §14, §15, §16, §17, §18, §19, §20, §21, §22, §23
8. […]

[3] = target: Guanidinoacetate N-methyltransferase (Homo sapiens) (UniProt Q14353); settings: purified enzyme, MTase-Glo SAH luminescence; measured here: GAMT inhibition; at 40 µM; stronger effect = lower value
From the text: as §1, §2, §3, §4, §5, §6, §7, §8, §9, §10, §11, §12, §13, §14, §15, §16, §17, §18, §19, §20, §21, §22, §23
8. […]

[4] = target: Histamine N-methyltransferase (Homo sapiens) (UniProt P50135); settings: purified enzyme, MTase-Glo SAH luminescence; measured here: HNMT inhibition; at 40 µM; stronger effect = lower value
Histamine N-methyltransferase (Homo sapiens), sequence (P50135 whole entry, looked up): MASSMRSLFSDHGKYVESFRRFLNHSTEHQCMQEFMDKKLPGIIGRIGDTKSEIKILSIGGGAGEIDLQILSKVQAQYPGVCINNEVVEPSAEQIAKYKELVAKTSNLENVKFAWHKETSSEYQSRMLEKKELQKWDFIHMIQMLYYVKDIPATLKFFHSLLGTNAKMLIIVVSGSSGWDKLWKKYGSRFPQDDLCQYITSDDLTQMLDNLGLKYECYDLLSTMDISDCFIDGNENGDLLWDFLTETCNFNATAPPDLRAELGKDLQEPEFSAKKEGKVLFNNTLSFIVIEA
From the text: as §1, §2, §3, §4, §5, §6, §7, §8, §9, §10, §11, §12, §13, §14, §15, §16, §17, §18, §19, §20, §21, §22, §23
8. […]

[5] = target: Nicotinamide N-methyltransferase (Homo sapiens) (UniProt P40261); settings: purified enzyme, MTase-Glo SAH luminescence; measured here: NNMT inhibition; at 40 µM; stronger effect = lower value
Nicotinamide N-methyltransferase (Homo sapiens), sequence (P40261 whole entry, looked up): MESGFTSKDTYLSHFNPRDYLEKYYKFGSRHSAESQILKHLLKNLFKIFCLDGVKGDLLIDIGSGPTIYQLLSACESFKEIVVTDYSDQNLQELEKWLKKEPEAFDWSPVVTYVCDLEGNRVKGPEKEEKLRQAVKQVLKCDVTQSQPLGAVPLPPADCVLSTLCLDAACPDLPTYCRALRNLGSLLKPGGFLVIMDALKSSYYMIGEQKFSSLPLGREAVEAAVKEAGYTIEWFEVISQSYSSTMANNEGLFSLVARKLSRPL
From the text: as §1, §2, §3, §4, §5, §6, §7, §8, §9, §10, §11, §12, §13, §14, §15, §16, §17, §18, §19, §20, §21, §22, §23
8. […]

[6] = target: Phenylethanolamine N-methyltransferase (Homo sapiens) (UniProt P11086); settings: purified enzyme, MTase-Glo SAH luminescence; measured here: PNMT inhibition; at 40 µM; stronger effect = lower value
Phenylethanolamine N-methyltransferase (Homo sapiens), sequence (P11086 whole entry, looked up): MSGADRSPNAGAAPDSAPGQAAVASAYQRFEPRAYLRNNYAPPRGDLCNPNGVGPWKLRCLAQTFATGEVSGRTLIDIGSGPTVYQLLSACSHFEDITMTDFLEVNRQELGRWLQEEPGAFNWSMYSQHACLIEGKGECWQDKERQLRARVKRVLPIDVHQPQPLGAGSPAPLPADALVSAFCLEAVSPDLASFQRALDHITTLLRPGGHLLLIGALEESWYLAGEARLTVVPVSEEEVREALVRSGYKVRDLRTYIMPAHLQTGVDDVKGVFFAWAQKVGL
From the text: as §1, §2, §3, §4, §5, §6, §7, §8, §9, §10, §11, §12, §13, §14, §15, §16, §17, §18, §19, §20, §21, §22, §23
8. […]
On the % scale 0 is the no-effect control and ±100 the full control effect.

| Structure (SMILES) | activity change, negative = inhibition [1] | activity change, negative = inhibition [2] [%] | activity change, negative = inhibition [3] [%] | activity change, negative = inhibition [4] [%] | activity change, negative = inhibition [5] [%] | activity change, negative = inhibition [6] [%] |
| --- | --- | --- | --- | --- | --- | --- |
| CCC(=O)N1Cc2ccccc2OC2(CCN(C(C)C)CC2)C1 | -1.54% (inactive) | -3.35 | -0.819 | 0.171 | -3.98 | -4.26 |
| C=C1C(=O)O[C@@H]2C[C@@]3(C)CCCC(=C)[C@]3(O)C[C@H]12 | 6.75% (inactive) | 1.89 | 5.34 | 6.01 | -3.59 | 7.18 |
| COc1ccc(-c2ncc3c(n2)OCCN(Cc2ccccc2)C3=O)cn1 | -3.7% (inactive) | -12 | -5.92 | -5.55 | -19.1 | -28.2 |
| CC1CC(O)/C=C/C(O)/C=C\C(=O)O1 (configuration not stated) | -1.4% (inactive) | 0.769 | 10.1 | 9.33 | -2.16 | 5.9 |
| CCCn1c(=O)c2ccc(C(=O)NC(C)CC)cc2n2c(=O)n(CC(=O)Nc3cc(C)cc(C)c3)nc12 (configuration not stated) | 4.21% (inactive) | 2.22 | 5.41 | 6.27 | 0.889 | 3.91 |
| CCOc1ccc(CNC(=O)c2cc3n(n2)CC(C)(C(=O)NCc2ccc(F)cc2)N(C)C3=O)cc1OC (configuration not stated) | 1.84% (inactive) | 2.33 | -5.76 | -2.91 | 3.94 | 6.92 |
| Cc1ccc(C(=O)COC(=O)C(Cc2c[nH]c3ccccc23)NC(=O)c2ccc(Br)cc2)cc1 (configuration not stated) | 9.4% (inactive) | 10.7 | 0 | 6.18 | -1.05 | 1.41 |

Reference: PubChem BioAssay AID1745853 (National Center for Advancing Translational Sciences (NCATS), 2022)
